TDP43 rescue: qHTS of TDP-43 Inhibitors; TDP-43 expressing yeast growth rescue, BacTiter-Glo, 24 h; Potency, µM (top dose mostly 46.1 µM), inactives show top-dose growth rescue (activation), usual class: activators; 410,000 tested, 1.8% active; AID 652104, 2013; further: % of control where 0% means no effect; nearly all actives have a fitted effect of over 50% in size
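In this qHTS, compounds that restore growth of yeast expressing TDP-43 appear as activators. Cells (OD600=0.02, galactose medium, raffinose-pregrown) are incubated with compound 24 hr at 30 deg C and growth is quantified by BacTiter-Glo.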
aSyn yeast inh: qHTS of alpha-syn Inhibitors. Potency, µM (highest dose often 46.1 µM), without a hit: at the top dose growth rescue (activation), actives largely listed as activators. 370,000 tested, 0.14% active. Yeast expressing alpha-synuclein, growth rescue, BacTiter-Glo, 24 h; further: % of control where 0% means no effect; nearly all actives have a fitted effect of over 65% in size
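Screening used galactose-induced yeast with toxic alpha-synuclein levels, exposed to compound for 24 hr at 30 deg C. Cell growth, read with BacTiter-Glo luminescence, gave the measured signal.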
ClpP mod: qHTS Assay for Activators of ClpP | ATP-dependent Clp protease proteolytic subunit (Bacillus subtilis (strain 168)), P80244 | purified B. subtilis ClpP, FRET peptide cleavage, 20 min | Potency, µM (highest dose often 57.5 µM), inactives show top-dose activity change, negative = active | 340,000 tested, 1.9% active | AID 651965, 2013; active means well fitted falling curve with a large enough effect; inconclusive means small, poorly fitted or top-dose-only effect; inactive means no such curve, though single readings can be large or run the other way; further: the source files actives as falling curves though it sought activators and does not explain the sign; nearly all actives have a fitted effect of over 65% in size
Target sequence (P80244 whole entry, looked up): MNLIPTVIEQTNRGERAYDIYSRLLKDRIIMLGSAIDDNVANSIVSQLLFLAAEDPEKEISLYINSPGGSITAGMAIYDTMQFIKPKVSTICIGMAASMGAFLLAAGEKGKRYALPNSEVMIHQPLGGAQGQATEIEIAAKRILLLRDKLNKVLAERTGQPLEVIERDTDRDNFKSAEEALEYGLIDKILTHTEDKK
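Purified B. subtilis ClpP, 10 microg/mL final in Tris/HCl pH8 with KCl, BSA, glycerol and Tween-20, cleaved an Abz/nitrotyrosine-quenched decapeptide. Fluorescence (ex 320, em 430) was read at 0 and 20 min at room temperature. Delta was normalized to 5.8 microM ADEP and DMSO/no-enzyme controls.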
Abeta yeast res: qHTS for compounds that reverse cellular toxicity of Amyloid beta (A-beta) peptide in yeast: Primary Screen. yeast expressing A-beta42, growth rescue, OD600, 48 h; response scale: 0% DMSO, 100% iron-clioquinol control. Potency, µM (top dose mostly 46.1 µM), usual class: activators. 410,000 tested, 0.063% active. AID 1347071, 2019; further: nearly all actives have a fitted effect of over 55% in size
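Growth rescue measured by 600 nm absorbance after 48 h yeast culture at 30 C with compound. Values normalized between DMSO and an equimolar ferric chloride plus clioquinol control.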
FUS yeast rescue: qHTS for Suppressors of FUS Proteinopathy: Primary screen using FUS-linked yeast assay; S. cerevisiae FUS-expressing, growth rescue, OD600, 24 h; Potency, µM (doses to about 76.6 µM), most hits filed as activators; AID 1347120, 2019; 390,000 tested, 0.24% active;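 further: plate controls were DMSO vehicle for no effect and reference control for full effect; nearly all actives have a fitted effect of over 55% in size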
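Absorbance at 600 nm, taken 24hr after compound addition, measured rescue of FUS-yeast growth at 30C. Induction used 2% galactose with seeding at OD 0.005. Controls: CP55940 from 92uM final, DMSO only.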
MmCpn inh: Inhibitors of TCP-1 ring complex (TRiC) of Methanococcus maripaludis (MmCpn): qHTS. Chaperonin Mm-Cpn (Methanococcus maripaludis). purified Mm-Cpn ATPase, ADP Transcreener TR-FRET. 330,000 tested, 0.031% active. Potency, µM (doses to about 76.9 µM), for the others: top-dose activity, negative = inhibition, actives largely listed as inhibitors; further: on the % scale 0 is the no-effect control and ±100 the full control effect; nearly all actives have a fitted effect of over 80% in size
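ATP (10 uM final) was added to archaeal chaperonin (25 nM final) after 10 min exposure to test compound at 37°C; after 30 min further incubation, ADP was detected by competitive TR-FRET.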
Starred values were filed as active, the others as inactive; i = inactive; ? = inconclusive; nt = not tested or not shown; ! = a repeat was not active; [ ] = another dose, or the depositor's remark. Only some compounds are listed: those with a hit (about 3.6% of all), similar ones and a draw of the others. Unless noted, the call rests on the fitted dose curve; in most records, active means well fitted curve in the direction sought with a large enough effect; inconclusive means small, poorly fitted or top-dose-only effect, or another doubt; inactive means no such curve, though single readings can be large; an effect the other way counts as inactive or inconclusive. Potency means the concentration at half of the fitted maximal effect.

SMILES	TDP43 rescue	aSyn yeast inh	ClpP mod	Abeta yeast res	FUS yeast rescue	MmCpn inh
CN(C)c1ccc(C=O)cc1Cl	nt	nt	0%	nt	nt	nt
COc1ccc(S[C@]2(C(=O)NC(C)C)CC(=O)N[C@@H]2c2ccc(OC)cc2)cc1	nt	nt	nt	nt	i	nt
Cc1ccc(S(=O)(=O)c2c(N)n(/N=C/c3ccco3)c3nc4ccccc4nc23)cc1C	8%	14%	14µM*	i	i	-29%
CCCCC1OC23CCCCC2C(C#N)(C(=N)O3)C1(C#N)C#N (stereo not drawn)	13%	0%	?	i	i	-2%
C[C@]12CC[C@H](O)C[C@@H]1CC[C@@H]1[C@@H]2CC[C@@]2(C)[C@H]1CCC(=O)[C@]21CCCO1	-22%	-4%	0%	i	i	0%
Cc1ccc(OCC(=O)Nc2ccc3c(c2)nc(CCNC(=O)c2ccco2)n3C)cc1	4%	nt	0%	i	i	nt
Clc1ccc(Cl)c(OCc2cc(-c3ccccc3Cl)on2)c1	-18%	3%	14µM*	i	i	-3%
Cc1cc(=O)oc2cc(OCC(=O)NCCc3ccccc3)ccc12	-10%	-1%	nt	i	i	2%
CCCCn1nc(NC(=O)c2cccc(Cl)c2)c2cc3cccc(C)c3nc21	8%	nt	-16%	i	i	nt
Fc1ccc(-c2noc3ncnc(NCCc4ccccc4)c23)cc1	18%	nt	3%	i	i	nt
C=CCn1c(N)c(C(=O)NCC2CCCO2)c2nc3ccccc3nc21 (stereo not drawn)	-10%	16%	8.9µM*	i	i	-5%
COc1ccc(NC(=O)c2cnc(SCC(=O)Nc3nc4ccc(C)cc4s3)n(C)c2=O)cc1	0%	nt	-19%	i	i	nt
Cc1ccc(C2Nc3cccc4cccc(c34)N2)s1	10µM*	-10%	-4%	i	nt	-3%
Cc1ccc(S(=O)(=O)Nc2cccc3cccnc23)cc1	35µM*	?	?	i	i	1%
CCOC(=O)c1c(NC(=O)c2cc(CC)on2)sc(C)c1C	17%	nt	-2%	i	i	nt
CCOCCCNC(=O)c1c(NC(=O)c2cc(=O)c3cc(C)c(C)cc3o2)sc2c1CCC2	-2%	nt	3%	i	i	nt
COc1ccc(NC(=O)CSc2nc(N)c3cc4c(nc3n2)CCCC4)c(OC)c1	-32%	4%	0%	i	32µM*	1%
Cc1cc(C)c(Cc2c(C)nc3c(C(=O)NCc4ccco4)cnn3c2C)c(C)c1	-15%	0%	20µM*	i	nt	1%
CN(C1CCCCC1)S(=O)(=O)c1ccc(SCC(=O)C(C)(C)C)nc1	20µM*	?	-1%	i	i	0%
O=C(Nc1ccc2c(c1)OCO2)c1cc(C2CCCN(C(=O)C3CCCCC3)C2)on1 (stereo not drawn)	35µM*	3%	2%	i	i	nt
COC(=O)c1ccc(NCc2cc(O)ccc2O)cc1O	25%	0%	-1%	i	nt	nt
Cn1nc(-c2ccccc2)c(CO)c1Oc1cccc(C(F)(F)F)c1	11µM*	4%	nt	i	i	0%
COc1ccccc1NC(=O)CSc1nc2c(oc3ccccc32)c(=O)n1-c1ccccc1F	18%	nt	-19%	i	i	nt
Cc1cccc(Nc2nc(-c3ccc(O)c(O)c3)cs2)n1	5%	0%	nt	i	i	0%
C=CCC[C@@H](Cc1ccc(F)cc1)C(=O)OC[C@@H](Cc1c[nH]c2ccccc12)NC(=O)[C@@H](CC=C)CC(=O)N[C@H](CO)Cc1ccccc1	9%	3%	2%	i	25µM*	1%
SMILES	TDP43 rescue	aSyn yeast inh	ClpP mod	Abeta yeast res	FUS yeast rescue	MmCpn inh
CCOC(=O)[C@@]12CCCC3=C1N(CCC3)C(=O)[C@H]2CC(=O)NCC1CCCCC1	nt	nt	nt	nt	i	nt
COc1ccc(NC(=O)N(Cc2cc3cc(C)ccc3[nH]c2=O)CC2CCCO2)cc1 (stereo not drawn)	-7%	2%	-18%	i	i	1%
CC1=Nc2cc(C(=O)O)ccc2Sc2ccc(C)cc21	13µM*	29%	0%	i	i	-4%
COc1ccc(NC(=O)CC2(CC(=O)O)CCCC2)cn1	13µM*	4%	nt	i	i	-2%
CN(C)c1ccc(/C=C/c2nc3ccccc3s2)c(Cl)c1	nt	-15%	0%	nt	nt	nt
Cc1cccc(-c2nc(CCNC(=O)COc3ccccc3)cs2)c1	35µM*	nt	-1%	i	i	nt
C=C(C)CSc1nc2sc3c(c2c(=O)n1-c1ccccc1)CCN(C)C3	-15%	16%	4%	i	i	-10%
Cc1nc2c3ccccc3n(Cc3ccccc3F)c2s1	0%	-9%	0%	i	i	0%
Cc1cc(OCC(=O)NNC(=O)c2cnccn2)cc(C)c1Cl	?	18µM*	2%	?	i	-1%
Cc1ccc2cccc(NC(=O)c3ccc(-c4ccc(Cl)cc4Cl)o3)c2n1	-7%	nt	1%	i	i	nt
CN(C)c1ccc(/C=C/c2ccnc3ccc4ccccc4c23)cc1	nt	nt	-1%	nt	nt	nt
Cc1cc(C)cc(Nc2nc3cc(Cl)c(Cl)cc3nc2-n2nc(C)cc2C)c1	3%	nt	-1%	i	i	nt
O=C(Nc1cc(Cl)ccc1Cl)c1cc(S(=O)(=O)NCCc2ccccc2)ccc1F	-19%	nt	77%	i	i	nt
CC(C)c1ccc(O)c(C(=O)c2cnn(-c3ccccc3)c2)c1	20µM*	-27%	1%	i	i	nt
O=C1C=C(c2ccc3c(c2)OCCO3)C[C@@H](c2ccc(F)cc2)C1	22µM*	0%	-11%	?	i	-14%
O=C(CN1CCc2ccccc2C1)Nc1ccccc1C(F)(F)F	3%	1%	32µM*	i	i	1%
O=C(NCc1cccs1)Nc1ccc(Cl)cc1	-12%	-12%	20µM*	i[9.22 µM]	i	-12%
CCC(=O)NC(c1ccco1)c1cc(Cl)c2cccnc2c1O (stereo not drawn)	17%	11µM*	nt	i	i	2%
COc1ccc(-c2nc(CS(=O)CC(=O)NCCc3ccccc3)c(C)o2)cc1OC (stereo not drawn)	20%	nt	16µM*	i	i	nt

Screens from PubChem BioAssay.
